The source of these data is article PMC5540273 (PLoS ONE, 2017).

Read-outs that look alike come from different tables or passages of the source.

One test concerns LRRK2. To be noted: concentration: 1 μM, replicates: in singlicate; n = 1.
For the next test, the system named is LTK. To be noted: n = 1.
Another test has as its system LYN. To be noted: concentration: 1 μM, replicates: in singlicate; n = 1.
In the next test the test system is T1, LZK.
T1 construct: gene MAP3K13
The settings on record: concentration: 1 μM, replicates: in singlicate; n = 1.

Another test relates to MAK. The settings on record: concentration: 1 μM, replicates: in singlicate; n = 1.
A further test deals with MAP3K15. The settings on record: concentration: 1 μM, replicates: in singlicate; n = 1.
The next test relates to MAP3K1. The settings on record: concentration: 1 μM, replicates: in singlicate; n = 1.
Another test concerns MAP3K2. To be noted: concentration: 1 μM, replicates: in singlicate; n = 1.
The next test has as its system MAP3K3. The settings on record: concentration: 1 μM, replicates: in singlicate; n = 1.
The next test has as its system MAP3K4. To be noted: concentration: 1 μM, replicates: in singlicate; n = 1.
For the next test, the system named is MAP4K2. The settings on record: concentration: 1 μM, replicates: in singlicate; n = 1.
For another test, the system named is MAP4K3. To be noted: concentration: 1 μM, replicates: in singlicate; n = 1.
Another test has as its system MAP4K4. To be noted: concentration: 1 μM, replicates: in singlicate; n = 1.
Another test deals with MAP4K5. To be noted: concentration: 1 μM, replicates: in singlicate; n = 1.
A further test deals with MAPKAPK2. The settings on record: concentration: 1 μM, replicates: in singlicate; n = 1.
The next test deals with MAPKAPK5. To be noted: concentration: 1 μM, replicates: in singlicate; n = 1.
The next test concerns MARK1. To be noted: concentration: 1 μM, replicates: in singlicate; n = 1.
The next test has as its system MARK2. To be noted: concentration: 1 μM, replicates: in singlicate; n = 1.
The subject of a further test is MARK3. The settings on record: concentration: 1 μM, replicates: in singlicate; n = 1.
Another test concerns MARK4. The settings on record: concentration: 1 μM, replicates: in singlicate; n = 1.
Where [1] appears, read: concentration: 1 μM, replicates: in singlicate.
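Note: KINOMEscan kinase panel screen.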

Take `CS(=O)(=O)Cc1ccc(Nc2nccc(-c3c(-c4cccc(NC(=O)C5CCCCC5)c4)nn4ncccc34)n2)cc1` [GSK350559]: the “%Inh” value in the test on LRRK2 is 20%; with LTK (1 µM) it was 0%; in the test with LYN it was 16%; in the test with LZK, 0%; in the test on MAK, 0%; with MAP3K15, 38%. In addition, the “%Inh” value with MAP3K1 is recorded as 30%; in the test with MAP3K2, 15%; with MAP3K3, 19%; with MAP3K4, 11%; in the test on MAP4K2, 36%; with MAP4K3 it was 0%. Also, the “%Inh” value stood at 0% in the test with MAP4K4; 10% with MAP4K5; 0% with MAPKAPK2; 39% in the test with MAPKAPK5; 37% in the test on MARK1; 0% with MARK2. In addition, the figures for the “%Inh” value in the test with MARK3 and with MARK4 were 0% and 5%, respectively.

With `Cc1ccc(NC(=O)Nc2ccc(Cl)cc2)cc1-c1ccc(C(=O)Nc2ccncc2)cc1` [GSK1398472], the “%Inh” value in the test on LRRK2 is reported as 0%; with LTK (setting [1]) it was 2%; in the test with LYN it was 30%; with LZK, 3%; with MAK it was 18%; with MAP3K15, 0%. The “%Inh” value is on record as 3% in the test with MAP3K1; 16% in the test with MAP3K2; 0% in the test on MAP3K3; 6% with MAP3K4; 0% in the test on MAP4K2; 0% in the test with MAP4K3. In addition, the “%Inh” value in the test on MAP4K4 stood at 5%; with MAP4K5, 6%; in the test with MAPKAPK2 it was 19%; with MAPKAPK5 it was 0%; with MARK1, 0%; with MARK2, 0%. For the same compound, the “%Inh” value was 0% in the test with MARK3 and 1% in the test on MARK4.

For `COc1cccc(NC(=O)Nc2ccc(C)c(-c3ccc(C(=O)Nc4ccncc4)cc3)c2)c1` [GSK1398474], the “%Inh” value in the test on LRRK2 worked out at 0%; in the test with LTK (setting [1]), 23%; in the test with LYN, 97.9%; in the test on LZK it was 0%; in the test on MAK, 100%; with MAP3K15, 0%. Moreover, the “%Inh” value is 13% in the test on MAP3K1; 0% in the test on MAP3K2; 0% in the test on MAP3K3; 20% with MAP3K4; 0% in the test on MAP4K2; 0% in the test with MAP4K3. Moreover, the “%Inh” value in the test with MAP4K4 turned out to be 24%; in the test with MAP4K5, 16%; with MAPKAPK2 it was 5%; in the test on MAPKAPK5, 0%; with MARK1, 94.1%; in the test with MARK2, 18%. Also, the “%Inh” value in the test on MARK3 stood at 0%; in the test on MARK4 it was 20%.

On to `CCn1c(-c2c(N)noc2C)nc2cnccc21` [SB-737856], for which the “%Inh” value in the test on LRRK2 came to 0%; in the test on LTK (setting [1]), 10%; with LYN it was 0%; in the test on LZK, 0%; in the test on MAK, 0%; with MAP3K15, 0%. The “%Inh” value in the test with MAP3K1 worked out at 0%; in the test with MAP3K2, 17%; in the test with MAP3K3, 0%; in the test with MAP3K4, 19%; in the test with MAP4K2 it was 0%; with MAP4K3, 2%. Besides, the “%Inh” value is 10% in the test on MAP4K4; 0% with MAP4K5; 19% in the test with MAPKAPK2; 0% in the test on MAPKAPK5; 0% with MARK1; 0% with MARK2. Further, the “%Inh” value with MARK3 and in the test with MARK4 was 0% in each case.

`COc1ccc(-c2coc3ccc(-c4nnc(C)o4)cc23)cc1`: the “%Inh” value with LRRK2 is 0%; with LTK (setting [1]), 0%; in the test with LYN, 10%; in the test on LZK it was 0%; with MAK, 0%; with MAP3K15, 0%. Further, the “%Inh” value is 0% in the test with MAP3K1; 0% in the test with MAP3K2; 0% in the test on MAP3K3; 8% with MAP3K4; 0% with MAP4K2; 0% in the test with MAP4K3. Moreover, the “%Inh” value in the test on MAP4K4 stood at 0%; in the test on MAP4K5, 0%; in the test with MAPKAPK2 it was 0%; in the test on MAPKAPK5, 0%; in the test on MARK1, 100%; with MARK2 it was 30%. Besides, the “%Inh” value in the test with MARK3 is listed as 0%; with MARK4 it was 100%.

As for `CC(=O)c1cccc(NC(=O)NC2CCN(c3ccnc(Nc4ccc(F)cc4)n3)C2)c1` (centres unmarked) [GSK1379710], the “%Inh” value with LRRK2 came to 14%; in the test on LTK (setting [1]), 0%; with LYN, 0%; in the test with LZK, 28%; in the test on MAK it was 47%; in the test on MAP3K15, 7%. The “%Inh” value in the test on MAP3K1 is reported as 3%; with MAP3K2, 0%; with MAP3K3, 0%; with MAP3K4 it was 30%; with MAP4K2, 11%; with MAP4K3 it was 8%. The “%Inh” value with MAP4K4 came out at 13%; in the test with MAP4K5 it was 16%; in the test with MAPKAPK2 it was 16%; in the test on MAPKAPK5 it was 0%; in the test with MARK1 it was 0%; in the test with MARK2 it was 0%. In addition, the “%Inh” value is reported as 16% in the test on MARK3 and 0% in the test with MARK4.

For the compound `O=c1cc(N2CCOCC2)nc2n(Cc3cccc(Cl)c3Cl)c3ccccc3n12` [GSK2299009], the “%Inh” value in the test with LRRK2 came to 0%; in the test with LTK (setting [1]), 39%; in the test with LYN it was 0%; in the test with LZK, 0%; in the test with MAK it was 15%; in the test on MAP3K15, 3%. Moreover, the “%Inh” value with MAP3K1 is reported as 7%; with MAP3K2, 21%; in the test with MAP3K3, 0%; in the test with MAP3K4, 0%; in the test with MAP4K2, 0%; in the test on MAP4K3, 0%. The “%Inh” value in the test with MAP4K4 was 0%; in the test with MAP4K5 it was 0%; in the test with MAPKAPK2 it was 32%; in the test on MAPKAPK5, 0%; in the test on MARK1 it was 7%; with MARK2, 0%. Further, the entries for the “%Inh” value with MARK3 and in the test with MARK4 were 0% and 23%, respectively.

Take `Cc1ccc(NC(=O)Nc2ccccc2F)cc1-c1ccc(C(=O)Nc2ccncc2)cc1` [GSK1398477]: the “%Inh” value in the test with LRRK2 was found to be 15%; with LTK (setting [1]) it was 16%; with LYN it was 47%; with LZK it was 0%; in the test with MAK, 30%; in the test on MAP3K15, 0%. Besides, the “%Inh” value in the test on MAP3K1 turned out to be 12%; with MAP3K2, 5%; with MAP3K3, 0%; in the test on MAP3K4 it was 24%; with MAP4K2, 0%; in the test on MAP4K3, 21%. In addition, the “%Inh” value in the test on MAP4K4 worked out at 29%; with MAP4K5, 27%; with MAPKAPK2 it was 37%; with MAPKAPK5 it was 0%; in the test with MARK1 it was 8%; in the test on MARK2 it was 5%. In addition, the “%Inh” value in the test with MARK3 came out at 0%; in the test with MARK4, 19%.

With `COc1ccc(CSc2nnc(-c3ccc4ncsc4c3)o2)cc1C(F)(F)F`, the “%Inh” value with LRRK2, with LTK (setting [1]), with LYN, in the test on LZK, in the test on MAK and in the test with MAP3K15 was 0% throughout. The “%Inh” value with MAP3K1 turned out to be 0%; in the test with MAP3K2, 0%; with MAP3K3, 0%; in the test on MAP3K4, 7%; in the test with MAP4K2, 0%; with MAP4K3, 0%. In addition, the “%Inh” value in the test with MAP4K4 was 0%; in the test with MAP4K5, 0%; in the test with MAPKAPK2, 0%; with MAPKAPK5 it was 0%; in the test on MARK1, 0%; in the test with MARK2 it was 24%. The “%Inh” value in the test on MARK3 is reported as 0%; with MARK4, 2%.

Regarding `CNc1nc(-c2ccc3c(N)n[nH]c3c2)cc(N2C[C@@H](C(=O)NC3CCCCC3)OC[C@H]2C)n1` [GSK2375584], the “%Inh” value with LRRK2 is 0%; in the test with LTK (setting [1]), 0%; with LYN it was 0%; in the test on LZK it was 35%; in the test on MAK, 0%; with MAP3K15 it was 0%. The “%Inh” value in the test with MAP3K1, with MAP3K2, in the test with MAP3K3, in the test with MAP3K4, in the test with MAP4K2 and with MAP4K3 was 0% throughout. Further, the “%Inh” value with MAP4K4 is given as 15%; in the test with MAP4K5 it was 9%; in the test on MAPKAPK2 it was 17%; with MAPKAPK5, 2%; in the test with MARK1, 10%; with MARK2, 0%. In addition, the figures for the “%Inh” value with MARK3 and in the test with MARK4 were 0% and 18%, respectively.
